Data on 98 compounds can be found in PubChem BioAssay AID2073 (Sanford-Burnham Center for Chemical Genomics, 2009).

Several values for one entry are separate records, joined by “and”; a condition that tells them apart may be missing. Identical values can stand only once. Screen size: about 290,000 compounds; about 570 (0.2%) were called active. About 1% were inconclusive and are not listed. No stated cut-off is given here; in the data, active means inhibition mostly above about 51% (no sharp cut-off); inconclusive means no clear call, values can overlap the other calls; inactive means mostly below about 53%. The full list was thinned out, with actives kept by preference.

This assay concerns the target Voltage-dependent N-type calcium channel subunit alpha-1B (Homo sapiens) (UniProt Q00975). As to the kind of experiment: inhibitors of Mint1-CaV2.2 protein interaction, biochemical, HTRF (AID 2073). As to conditions: at 20 µM, stronger effect = higher value.
Where [1] appears, read: measured here: average of repeat tests.

Chain of Voltage-dependent N-type calcium channel subunit alpha-1B (Homo sapiens) (Q00975 whole entry, looked up): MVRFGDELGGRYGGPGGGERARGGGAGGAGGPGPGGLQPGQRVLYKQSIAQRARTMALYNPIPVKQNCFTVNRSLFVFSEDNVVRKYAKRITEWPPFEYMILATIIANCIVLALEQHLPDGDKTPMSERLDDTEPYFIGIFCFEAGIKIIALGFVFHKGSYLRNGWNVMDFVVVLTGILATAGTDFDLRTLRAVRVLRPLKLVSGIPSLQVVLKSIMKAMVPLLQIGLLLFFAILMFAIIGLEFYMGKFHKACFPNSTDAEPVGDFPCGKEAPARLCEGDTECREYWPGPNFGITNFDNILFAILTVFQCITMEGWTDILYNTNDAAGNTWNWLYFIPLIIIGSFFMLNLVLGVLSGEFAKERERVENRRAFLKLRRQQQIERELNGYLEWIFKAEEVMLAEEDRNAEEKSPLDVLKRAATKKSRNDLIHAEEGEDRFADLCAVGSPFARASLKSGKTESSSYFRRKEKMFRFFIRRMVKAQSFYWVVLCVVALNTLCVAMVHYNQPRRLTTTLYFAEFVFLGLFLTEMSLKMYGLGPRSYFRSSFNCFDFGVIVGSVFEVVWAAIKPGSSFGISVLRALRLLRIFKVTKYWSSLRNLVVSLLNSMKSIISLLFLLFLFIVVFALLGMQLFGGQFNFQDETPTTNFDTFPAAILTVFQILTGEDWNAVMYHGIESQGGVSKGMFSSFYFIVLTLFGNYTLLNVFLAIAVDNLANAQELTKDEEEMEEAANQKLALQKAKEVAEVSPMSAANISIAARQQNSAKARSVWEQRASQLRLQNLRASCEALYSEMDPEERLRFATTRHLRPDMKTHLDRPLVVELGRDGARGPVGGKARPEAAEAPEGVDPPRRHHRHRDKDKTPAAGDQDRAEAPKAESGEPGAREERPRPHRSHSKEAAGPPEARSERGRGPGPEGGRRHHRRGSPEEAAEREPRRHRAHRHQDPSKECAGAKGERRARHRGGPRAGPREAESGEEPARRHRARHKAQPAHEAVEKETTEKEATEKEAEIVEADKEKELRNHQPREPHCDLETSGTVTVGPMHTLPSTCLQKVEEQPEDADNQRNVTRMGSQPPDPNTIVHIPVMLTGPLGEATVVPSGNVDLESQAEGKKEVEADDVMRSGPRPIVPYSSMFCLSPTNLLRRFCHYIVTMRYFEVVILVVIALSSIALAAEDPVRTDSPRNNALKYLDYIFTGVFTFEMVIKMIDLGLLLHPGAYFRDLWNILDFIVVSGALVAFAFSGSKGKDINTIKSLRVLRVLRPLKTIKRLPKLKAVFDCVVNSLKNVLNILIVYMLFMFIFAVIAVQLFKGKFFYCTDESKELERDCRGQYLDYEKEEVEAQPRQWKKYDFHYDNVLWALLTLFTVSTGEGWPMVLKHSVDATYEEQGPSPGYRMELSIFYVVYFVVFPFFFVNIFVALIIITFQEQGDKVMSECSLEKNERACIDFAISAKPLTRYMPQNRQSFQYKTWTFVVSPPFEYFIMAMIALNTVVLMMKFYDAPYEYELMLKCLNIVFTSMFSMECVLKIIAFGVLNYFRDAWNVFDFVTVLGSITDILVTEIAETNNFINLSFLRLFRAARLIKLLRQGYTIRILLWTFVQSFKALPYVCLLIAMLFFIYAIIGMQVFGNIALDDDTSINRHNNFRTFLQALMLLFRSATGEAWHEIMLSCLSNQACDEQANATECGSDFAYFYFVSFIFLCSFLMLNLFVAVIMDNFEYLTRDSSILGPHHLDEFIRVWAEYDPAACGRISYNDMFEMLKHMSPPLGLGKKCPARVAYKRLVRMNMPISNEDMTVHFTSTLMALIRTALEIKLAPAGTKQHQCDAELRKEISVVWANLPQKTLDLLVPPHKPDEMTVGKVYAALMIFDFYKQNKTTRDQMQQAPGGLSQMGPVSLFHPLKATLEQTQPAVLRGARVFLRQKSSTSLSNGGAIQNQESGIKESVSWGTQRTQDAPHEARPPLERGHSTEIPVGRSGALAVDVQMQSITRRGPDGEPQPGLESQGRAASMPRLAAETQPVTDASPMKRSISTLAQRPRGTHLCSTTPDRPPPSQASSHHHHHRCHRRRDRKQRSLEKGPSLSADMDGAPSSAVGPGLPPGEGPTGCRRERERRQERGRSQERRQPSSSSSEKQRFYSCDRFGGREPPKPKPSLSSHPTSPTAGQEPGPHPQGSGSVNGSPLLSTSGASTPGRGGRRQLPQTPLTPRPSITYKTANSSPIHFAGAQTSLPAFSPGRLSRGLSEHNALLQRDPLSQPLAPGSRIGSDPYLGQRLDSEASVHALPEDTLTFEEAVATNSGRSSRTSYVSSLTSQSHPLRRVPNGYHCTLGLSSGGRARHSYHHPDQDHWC

For `CCCCc1cc(=O)oc2cc(OCC(=O)N3CCC(C(N)=O)CC3)ccc12`, the inhibition was 8.7% (inactive). Take `Cc1ccc(NC(=O)Nc2nnc(-c3ccncc3)s2)cc1C`: the inhibition is 76.4% (active).

Take `Cc1nc2c(c(=O)n1Cc1ccccc1Cl)c1nc3ccccc3nc1n2Cc1ccco1`: the inhibition was 38.1% (inactive). Take `COc1ccc(C(=O)/C=C/C(=O)N(CC(=O)NC2CCCCC2)Cc2ccc(F)cc2)c(O)c1`: the inhibition was 37.7% (inactive). Still for that read-out and setting: then `NC(=S)n1[nH]c(-c2ccc([N+](=O)[O-])cc2)c(N=Nc2ccc(O)cc2)c1=O`, with -5.9% (inactive); and `CC(C)(C)NC(=O)CSC(=Nc1cccc(F)c1)NC#N`, with -25.9% (inactive).

As to `CN1C(=O)CSC1=Nc1ccc(Br)cc1`, the inhibition was -4.4% (inactive).

Consider `Cc1ccc(NC(=O)c2cc(-c3ccc(C)c(C)c3O)n[nH]2)cc1C`, for which the inhibition is 12.1% (inactive). The same measure, in the same setting: then `CN(C)CCNc1nc2c(c(=O)[nH]c(=O)n2C)n1CC(O)COc1ccc(Cl)cc1` (stereo not given), with -3% (inactive). Regarding `CCc1nn2c(=O)cc(COc3ccc(/C=C4\C(=N)N5N=C(CC(C)C)SC5=NC4=O)cc3)nc2s1`, the inhibition was 24.6% (inactive). On the same count and under the same terms, then `O=C(c1cccc(C(=O)N(c2ccccn2)C2CCCCC2)c1)N(c1ccccn1)C1CCCCC1`, with -10.9% (inactive); and `NC(=O)C1(C(N)=O)OC1c1ccc(Cl)cc1Cl` (stereo not given), with 6.5% (inactive); and `Cc1ccc(NC(=S)c2ccccc2)cc1`, with -6.4% (inactive). In the case of `OCCN1CCN(c2ncnc3c2sc2nc(N4CCOCC4)c4c(c23)CCC4)CC1`, the inhibition is 3.4% (inactive).

With `COc1cc(C2CC(=O)Nc3n[nH]c(-c4ccccc4)c32)cc(OC)c1OC` (stereo not given), the inhibition was 8.3% (inactive). On the same count and under the same terms, to `CN(C(=O)CC1C(=O)NCCN1Cc1ccccc1F)C1CCOCC1` (stereo not given) belongs 16.3% (inactive).

On to `CC(C)c1ccc(C2NC(=S)NC3=C2C(=O)CC(C)(C)C3)cc1` (stereo not given), for which the inhibition was -9.1% (inactive).

On to `Cc1cc2nc3c(=O)n(CCc4ccccc4)c(=O)[nH]c3nc2cc1N`, for which the inhibition is 36.3% (inactive).

In the case of `COc1cccc(OC)c1C(=O)Nc1cccnc1`, the inhibition is -4.9% (inactive). On the same count and under the same terms, then `Cc1ccc(/C=C/C2=Cc3c(sc(NC(=O)CSc4n[nH]c(N)n4)c3C#N)C(C)(C)C2)o1`, with 61.1% (active). Same read-out and setting: to `CCn1cc(CN2CCCC(C(=O)c3ccc(-c4ccccc4)c(F)c3)C2)cn1` (stereo not given) belongs 6.5% (inactive); to `Cc1ccn2c(Nc3ccccc3C)c(-c3ccccn3)nc2c1`, 15% (inactive). On the same count and under the same terms, then `O=C(Nc1ccc(Cl)cc1)N1CCOC12CCCCC2`, with -2.6% (inactive); and `COc1cc(/C=C(/C#N)c2nc(-c3cc4ccccc4oc3=O)cs2)cc([N+](=O)[O-])c1O`, with 80.7% (active); and `Cc1c(Cl)cccc1NC(=O)CCCN1C(=O)c2cccnc2C1=O`, with 3.3% (inactive).

Consider `Cc1cccc(NC(=O)CCN2C(=O)C3C4C=CC(C4)C3C2=O)n1` (stereo not given), for which the inhibition was 22% (inactive). Still for that read-out and setting: to `N/C(Cc1ccc(Cl)cc1Cl)=N\OC(=O)c1ccc(Br)o1` belongs 7.7% (inactive); to `O=C(CCCn1c(=S)[nH]c2ccccc2c1=O)NC1CCCC1`, -32.5% (inactive). As to `Cc1cccc(/C=N/NC(=O)NC2CCCCC2)c1`, the inhibition is -3.7% (inactive). The same measure, in the same setting: then `CC1CCCN(C(=O)c2ccc3c(c2NCCO)C(=O)c2ccccc2C3=O)C1` (stereo not given), with -10.5% (inactive); and `Cc1ccc(C)c(NC(=O)CSc2nc3ccc(N4C(=O)c5ccccc5C4=O)cc3s2)c1`, with -0.7% (inactive); and `O=C(Nc1ccc(S(=O)(=O)Nc2nccs2)cc1)c1ccc(N2C(=O)c3ccccc3C2=O)cc1`, with 58.8% (active). On the same count and under the same terms, then `O=C(Nc1ccc2oc(-c3ccccc3F)nc2c1)c1ncn[nH]1`, with 2.6% (inactive). On the same count and under the same terms, to `CCOc1ccc(C(=O)NC(=S)NCCCN2CCOCC2)cc1` belongs -2.3% (inactive); to `CN(C)[C@@H]1C(=O)C(C(N)=O)=C(O)[C@@]2(O)C(=O)C3=C(O)c4c(O)ccc(Cl)c4[C@@H](O)[C@H]3C[C@@H]12`, 56.1% (active). `O=S(=O)(c1ccc(-c2csc(Nc3ccc(Br)cc3)n2)cc1)N1CCCC1`: the inhibition was -7.1% (inactive).

`N/C(=N\C(=S)Nc1ccccc1)c1ccccc1`: the inhibition is 5.2% (inactive). Still for that read-out and setting: to `O=C(NC1=C(Nc2ccc(Cl)cc2)C(=O)c2ccccc2C1=O)c1ccccc1` belongs -10.9% (inactive); to `COc1cc(/C=N/N=C(/C(=O)c2ccccc2)c2ccccc2)cc(OC)c1O`, -2.5% (inactive). Still for that read-out and setting: then `O=C(N/N=C/c1ccco1)c1cc(-c2ccc3ccccc3c2)n[nH]1`, with 5.5% (inactive); and `COc1ccc(CCN(C)C(=O)CN2C(=O)c3ccccc3S2(=O)=O)cc1OC`, with -0.2% (inactive). Regarding `COc1ccc(OC)c(NC(=O)c2c(NC(=O)CCC(=O)O)sc3c2CCCCC3)c1`, the inhibition is 65.1% (active). Same read-out and setting: to `CCn1cc(C(=O)O)c(=O)c2cc(F)c(N/N=C/c3ccccc3)cc21` belongs 6.4% (inactive); to `O=C(/C=C/c1ccc2c(c1)OCO2)Nc1nc(-c2ccc(F)cc2F)cs1`, 9.1% (inactive).

Take `CN(C)C(=O)c1ccc(NC(=O)CSc2nc3ccccc3[nH]2)cc1`: the inhibition is -1.1% (inactive). The same measure, in the same setting: to `O=C(COC(=O)c1cc(-c2ccco2)nc2ccccc12)NCc1ccccc1` belongs 25.4% (inactive); to `O=C(O)C(Cc1c[nH]c2ccccc12)NS(=O)(=O)c1ccc(Br)cc1` (stereo not given), -0.4% (inactive); to `O=C(OCn1ncc(Cl)c(Cl)c1=O)c1ccc(F)cc1`, -3% (inactive).

Turning to `CCN1C(=O)/C(=C/C=C2/Sc3ccc4ccccc4c3N2CCO)SC1=S`, the inhibition is 74.6% (active).

On to `CC(C)C(=O)N1CCN(c2ccc(NC(=O)c3cccs3)cc2Cl)CC1`, for which the inhibition is 0.8% (inactive). The same measure, in the same setting: to `O=C(Nc1ccc(N2CCOCC2)cc1Cl)C1CCN(C(=O)OCc2ccccc2)CC1` belongs -2.8% (inactive). For the compound `COc1ccc2nc(-c3ccccc3)[nH]c2c1`, the inhibition is 11.7% (inactive). On the same count and under the same terms, to `Cc1c(CCC(=O)O)c(=O)oc2cc(OCc3cccc(F)c3)ccc12` belongs 16.2% (inactive); to `O=C(O)CCCCC1SCC2NC(=O)NC21` (stereo not given), 8.5% (inactive) and -9.5% (inactive); to `O=S(=O)(/N=C(/Nc1ccccc1)c1ccccc1O)c1ccccc1`, -7.3% (inactive). As for `O=c1cc(O)c2sc(Nc3cccc(C(F)(F)F)c3)nc2[nH]1`, the inhibition is 66.6% (active). Still for that read-out and setting: then `CN(C)CCNc1c(N)c(=O)oc2ccccc12`, with -16.1% (inactive); and `O=C(N/N=C/c1ccc([N+](=O)[O-])o1)c1cc(-c2ccncc2)nc2ccccc12`, with 20.1% (inactive); and `CCCCOc1ccc(Cl)cc1CSc1nnc(C)n1N`, with -4.8% (inactive). Same read-out and setting: then `CCN1CCN(CCCNC(=O)Cn2nc(C)n3nc(-c4ccccc4)cc3c2=O)CC1`, with 12.1% (inactive); and `CCn1cc(C(=O)O)c(=O)c2cc(F)c(N/N=C/c3ccccc3[N+](=O)[O-])cc21`, with 58.8% (active). On to `Cc1ccc(C(=O)NCCc2nnc3ccc(NCc4ccc5c(c4)OCO5)nn23)cc1`, for which the inhibition is -1.4% (inactive).

For the compound `CC(=O)c1sc(NC(=O)CCN2C(=O)c3ccccc3C2=O)nc1C`, the inhibition was 14.5% (inactive). Consider `COC(=O)c1ccc(OCCOc2ccccc2C)cc1`, for which the inhibition is 26.5% (inactive). Same read-out and setting: to `COc1ccc2nc3cccc(OC)c3nc2c1` belongs 61.8% (active); to `COCc1c(C(=O)OCC(=O)NCCN2C(=O)CSC2=O)oc2ccccc12`, 1.8% (inactive). The same measure, in the same setting: to `CC(C)CNC(=O)c1ccccc1Oc1ccccc1` belongs 3.1% (inactive); to `Cc1ccccc1NC(=O)c1c(C)[nH]c(=S)c(C#N)c1-c1ccco1`, 50.9% (active). `O=C(c1ccc2nc(-c3ccco3)c(-c3ccco3)nc2c1)N1CCN(c2ccccc2)CC1`: the inhibition is 47.9% (inactive).

As to `N=C1C(c2nc3ccccc3s2)=C(O)CN1NC(=O)c1ccccc1[N+](=O)[O-]`, the inhibition is 14.9% (inactive). The same measure, in the same setting: then `O=C(CSc1nc2ccccc2c(=O)[nH]1)Nc1ccccc1O`, with -8.6% (inactive); and `COCCNC(=O)C(c1ccc(OC)cc1)N(CCOC)C(=O)CCC(=O)Nc1nccs1` (stereo not given), with -3.6% (inactive). The same measure, in the same setting: to `COc1ccccc1N=Cc1c(C)c(C#N)c2[nH]c3ccccc3n2c1=O` belongs 71.7% (active); to `CCc1cc(C(=O)N2CCCC(C(=O)c3ccc(C(F)(F)F)cc3)C2)n(C)n1` (stereo not given), 5.5% (inactive). Still for that read-out and setting: then `Cc1ccc(S(=O)(=O)N2CCN(CCNC(=O)C(=O)NCc3ccccc3)CC2)cc1`, with -2.1% (inactive).

Take `CCC1(C)Cc2nc3sc(C(=O)O)c(N)c3cc2CO1` (stereo not given): the inhibition was 23.8% (inactive).

Turning to `O=C(O)C1CCC(N2C(=O)c3cccc([N+](=O)[O-])c3C2=O)CC1` (stereo not given), the inhibition is 5.9% (inactive). The same measure, in the same setting: then `CS(=O)(=O)C1=NSC2=NC(=O)/C(=C\c3cccn3-c3ccc(Cl)cc3)C(=N)N21`, with 24.5% (inactive); and `N=C1S/C(=C\c2ccc(-c3cccc(Cl)c3)o2)C(=O)N1c1nccs1`, with 35.6% (inactive). On the same count and under the same terms, then `O=C(N/N=C/c1sc(N2CCOCC2)nc1-c1ccccc1)c1cccc(S(=O)(=O)N2CCOCC2)c1`, with 21.2% (inactive); and `COc1ccc2[nH]c(=O)c(CN(Cc3nnnn3Cc3ccco3)C3CCCCC3)cc2c1`, with 1.1% (inactive). Still for that read-out and setting: to `Fc1ccc(N=c2ssnc2Cl)c(F)c1` belongs 91.2% (active). For `COc1cc(C2c3c([nH]c(=O)[nH]c3=O)Nc3ccc4ccccc4c32)ccc1O` (stereo not given), the inhibition was -1.1% (inactive).

Take `O=C(c1ccco1)N1CCN(Cc2cccc3ccccc23)CC1`: the inhibition is 3.9% (inactive). On the same count and under the same terms, to `O=C(Nc1ccc(Cl)cc1)Nc1nnc(-c2ccncc2)s1` belongs 14.4% (inactive); to `Cc1ccc(NC(=O)CN(C)c2ccc(S(=O)(=O)N3CCCC3)cn2)cc1`, -2.9% (inactive); to `CCC(C(=O)N1CCOCC1)n1nc(C)c2sc3ccccc3c2c1=O` (stereo not given), 12.1% (inactive). On the same count and under the same terms, to `NC(=O)COC(=O)c1cc(-c2ccco2)nc2ccccc12` belongs 14.1% (inactive). Turning to `COc1ccc(N2C(=O)NC(=O)C2=O)cc1`, the inhibition was -3.9% (inactive). The same measure, in the same setting: to `O=C(NNc1nc(-c2ccccc2)cs1)c1ccccc1` belongs -28.9% (inactive); to `CNC(=S)Nc1ccc(Nc2ccccc2)cc1`, -5.3% (inactive).

`O=C(N/N=C/c1sc(N2CCOCC2)nc1-c1ccccc1)c1cccc(S(=O)(=O)N2CCCC2)c1`: the inhibition was 51.1% (active). `S=C(Nc1cccnc1)Nc1cccc2cnccc12`: the inhibition is 79.7% (inactive). In addition, the inhibition under setting [1] came to 4.7%. Regarding `Cc1[nH]n(-c2ccccc2)c(=S)c1C=Nc1ccc([N+](=O)[O-])cc1`, the inhibition is 67% (active). As to `CN(C(=S)Nc1ccc(SC(F)F)cc1)c1ccc(O)cc1`, the inhibition was 56.1% (active). Consider `Cc1ccc(C(=O)NCCSc2ccccc2)cc1S(=O)(=O)Nc1ccccc1`, for which the inhibition is -1.8% (inactive).

Regarding `Cc1ccc2oc(-c3ccc(NC(=O)c4ccc5c(c4)OCO5)cc3)nc2c1`, the inhibition was 6.7% (inactive).

With `O=C(/C=C\c1ccco1)c1ccc(NC(=O)c2ccco2)cc1`, the inhibition is 68.1% (inactive). Further, under setting [1], the inhibition was 4%.
